Test results: PubChem BioAssay (Tox21)
Results filed as inconclusive are left out. Values without a mark were called inactive. Calls follow the shape of the dose curve; as a rule, active = well fitted activation curve with a large enough effect in the repeat runs; inconclusive = weak or mixed curves; inactive = flat fitted curve, though single readings scatter.

experiment: A CellTox Green Cytotoxicity Assay to monitor cytotoxicity in HEK293 cells - 40 hour (AID 1224871); details: CellTox Green fluorescence; series mostly up to 76.8 µM; cytotoxicity increase: at the top concentration; also: nearly all actives have a fitted effect of over 45% in size
Text: National Center for Advancing Translational Sciences [NCATS]
NIH Chemical Genomics Center [NCGC]
U.S. Environmental Protection Agency [EPA]
National Institutes of Environmental Health Sciences [NIEHS]
National Toxicology Program [NTP]
Cell-based models are critical for drug discovery. Determining the natural cytotoxic effects resulting from test compounds is an essential research activity. A CellTox Green Cytotoxicity Assay to monitor cytotoxicity in real time of continues cell culture during 40 hours of the compound treatment was used to screen Tox21 10K library compounds in Hek293 cells. CellTox Green Cytotoxicity Assay is a nonlytic, homogeneous, biofluorescent method to measure cytotoxicity in cell culture after experimental manipulation. The assay system uses a proprietary asymmetric cyanine dye that is excluded from viable cells but preferentially stains the dead cell's DNA. […] Viable cells produce no appreciable increases in fluorescence. Therefore, the fluorescence signal produced by the binding interaction with dead cell DNA is proportional to cytotoxicity.
The mixture of Hek293 cell suspension and reagents were dispensed at 600cells/6 ul/well in 1536-well tissue culture treated black solid bottom plates using a Multidrop dispenser. After the assay plates were incubated at a 37 C/5% CO2 incubator for 5 hours, 23 nL of compounds dissolved in DMSO, positive and negative controls was transferred to the assay plate by a pintool work station. The plates were incubated at 37 C for 40 hours. The fluorescence intensity were measured at 0h, 8h, 16h, 24h, 32h and 40h time points using ViewLux plate reader during compound treatment.
% is scaled to controls: 0 for no effect and ±100 for the full control effect.

Structure (SMILES) | cytotoxicity increase
O=C1CCCN1CCO | -7.41%
COC(=O)c1cc(Cl)ccc1[N+](=O)[O-] | -11.1%
O=C(OCCN1CCOCC1)c1cccnc1Nc1cccc(C(F)(F)F)c1 | -16.6% [at 35.3 µM]
Cc1c(Nc2ncccc2C(=O)O)cccc1C(F)(F)F | -18.6% [at 35.3 µM]
Clc1cccc(C(c2ccc3nc[nH]c3c2)n2ccnc2)c1 (stereo not given) | 2.82% [at 35.3 µM]
Oc1ccc(CCNCCCCCCNCCc2ccccc2)cc1O | 4.18% [at 35.3 µM]
CCCC(=O)OCCC(C)C | -2.89%
CCCCCCCCCCCCN1CCOCC1 | 7.08%
CC(C)(C)c1cc(C=O)cc(C(C)(C)C)c1O | -3.42% [at 35.3 µM]
Nc1ccc(C(=O)Oc2ccccc2)c(O)c1 | 11.7% [at 35.3 µM]
O=C1C=CCCC1 | -1.22%
O=C(O)c1ccc2cc(O)ccc2c1 | 2.45%
Cc1cc(SC2=C(O)C[C@@](CCc3ccc(N)cc3)(C(C)C)OC2=O)c(C(C)(C)C)cc1CO | -22.7%
O=S(=O)(O)c1cc(Cl)c(Cl)cc1Cl | 0.21%
OCCOc1cccc(OCCO)c1 | -8.86%
CC1=CC(=C(c2ccc(N)cc2)c2ccc(N)cc2)C=CC1=N | 5.33% [at 6.97 µM]
CC(CN=Cc1ccccc1O)N=Cc1ccccc1O (stereo not given) | -7.85%
CCCCC(CC)COCCC#N (stereo not given) | 1.21%
CCC(C)CCCC(C)(C)O (stereo not given) | -0.417%
CCCC1CCCC(=O)O1 (stereo not given) | -7.18%

Structure (SMILES) | cytotoxicity increase
CC(=O)Nc1cccc(N)c1 | -1.97%
[O-][n+]1ccc(Cl)cc1 | -1.81%
O=c1[nH][nH]c2ccccc12 | -4.76%
CCCCCCCCCCCCSCCOCCO | 12.9% [at 35.3 µM]
CC(=O)Nc1ccn(C2COC(COC(=O)c3ccccc3)O2)c(=O)n1 (stereo not given) | -9.07% [at 35.3 µM]
O=C(c1ccc(Cl)cc1)c1ccc(Cl)cc1 | -2.49%
C=C(C)C(=O)OCCCCCCCCCCOC(=O)C(=C)C | 18.1%
O=C(O)c1ccncc1 | -0.735%
CCCCCCCCS | 1.26%
CCCCCCCCCCCCSC#N | 12.6%
COc1ccc(/C(C)=C/C(=O)O)c(OC)c1 | -2.06% [at 35.3 µM]
Cc1nc2sccn2c(=O)c1CCN1CCC(=C(c2ccc(F)cc2)c2ccc(F)cc2)CC1 | 19.1% [at 35.3 µM]
C=C[Si]1(C)O[Si](C)(C=C)O[Si](C)(C=C)O[Si](C)(C=C)O1 (stereo not given) | -15.8%
OCCCO | -4.88%
C=CC(C)CCC=C(C)C (stereo not given) | 6.44%
Cc1ccc2c(Cl)cc(Cl)c(O)c2n1 | -2.41% [at 35.3 µM]
CC1(C)C(=O)NC(=O)N1CO | 2.06%
O=C(O)c1ccc(O)c(O)c1 | -9.62%
CCN(CC)CC(=O)OCC(=O)[C@@]1(O)CC[C@H]2[C@@H]3CCC4=CC(=O)CC[C@]4(C)[C@H]3[C@@H](O)C[C@@]21C | 4.71% [at 35.3 µM]
OCCc1ccncc1 | 1.84%
